Among the test systems are DU-145 prostate; K-562 leukemia; MALME-3M melanoma; MDA-MB-231 breast; SF-268 CNS; SF-295 CNS; SF-539 CNS; UACC-257 melanoma; M14 melanoma.
Holding throughout (experiment): NCI-60 one-dose screen, 48 h (100 = growth as untreated, 0 = no growth, -100 = all killed)
Holding throughout (conditions): 10 µM

Compounds without any hit were thinned out: in the full panel of roughly 83,000, 20% have a hit.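 Compound tested at a single concentration for 48 hours in 96-well plates; a percent growth value below 10 was scored as active.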 Unmarked numbers belong to inactive results. Activity calls are given as the source filed them.

As to `CC(=O)Oc1ccccc1C(=O)Oc1ccc(C(=O)/C=C/c2ccncc2)cc1`, the growth with DU-145 prostate was 46.2%; in the assay with K-562 leukemia, 11.6%; in the assay with MALME-3M melanoma, 86.2%; in the assay with MDA-MB-231 breast, 40.8%; in the assay on SF-268 CNS it was 75%; in the assay on SF-295 CNS, 59.1%. Besides, the growth is -35.6% (active) in the assay on SF-539 CNS, 94.9% in the assay on UACC-257 melanoma and 47.6% in the assay with M14 melanoma.
With `Cc1ccc(-c2ccc(SCC(=O)Nc3ccc(S(N)(=O)=O)cc3Br)nn2)cc1`, the growth with DU-145 prostate is 21.5%; in the assay on K-562 leukemia, 72.4%; with MALME-3M melanoma, 29%; with MDA-MB-231 breast, 1.3% (active); in the assay with SF-268 CNS, 45.9%; in the assay with SF-295 CNS, 21.6%. Also, the growth in the assay with SF-539 CNS was 13.3%; in the assay on UACC-257 melanoma, 77.9%; with M14 melanoma it was 69.5%.
Consider `COc1ccc2c(c1)N=C(C(=O)O)/C2=C/c1sc(Nc2ccc(O)cc2)nc1O`, for which the growth with DU-145 prostate was 94.1%; in the assay on K-562 leukemia, 29.1%; in the assay with MALME-3M melanoma, 50.7%; in the assay with MDA-MB-231 breast, 63.7%; with SF-268 CNS, 78.1%; in the assay with SF-295 CNS, 76.5%. Also, the figures for the growth with SF-539 CNS, in the assay on UACC-257 melanoma and with M14 melanoma were 52.1%, 81.3% and 72.3%, respectively.
`CC(=O)c1ccc(Nc2nc(SCCC(C)C)nc(-c3ccc(F)cc3)c2C#N)cc1`: the growth in the assay on DU-145 prostate is 61.1%; with K-562 leukemia, 63.9%; in the assay with MALME-3M melanoma, 72.7%; in the assay on MDA-MB-231 breast it was 24.8%; in the assay on SF-268 CNS it was 52.9%; in the assay on SF-295 CNS, 11.5%. Also, the values for the growth in the assay with SF-539 CNS, with UACC-257 melanoma and in the assay with M14 melanoma were 16.3%, 106% and 84.7%, respectively.
`CN1CCCN(Cc2ccc(C(=O)Nc3cccc(Nc4ccc5c(O)cccc5n4)c3)cc2C(F)(F)F)CC1`: the growth is -44.5% (active) in the assay on DU-145 prostate; 11.5% in the assay on K-562 leukemia; -95.9% (active) in the assay on MALME-3M melanoma; -75.6% (active) in the assay on MDA-MB-231 breast; -55.6% (active) in the assay with SF-268 CNS; -91% (active) with SF-295 CNS. In addition, the figures for the growth in the assay with SF-539 CNS, with UACC-257 melanoma and in the assay on M14 melanoma were -98.3% (active), -81.3% (active) and -84.7% (active), respectively.
As to `O=C(NO)c1ccc(Cn2ccc3c(NCc4ccccc4)ncnc32)cc1`, the growth in the assay on DU-145 prostate is 10.3%; with K-562 leukemia, 12.2%; in the assay with MALME-3M melanoma it was -5.08% (active); in the assay on MDA-MB-231 breast, -18% (active); in the assay on SF-268 CNS it was 19%; in the assay with SF-295 CNS it was -68.2% (active). Moreover, the growth was -71.1% (active) in the assay with SF-539 CNS, -20.8% (active) in the assay with UACC-257 melanoma and -9.73% (active) in the assay on M14 melanoma.
Turning to `COc1ccc(-c2nc(-c3ccccc3)c(-c3ccccc3)n2-c2ccc(S(=O)(=O)Nc3ncccn3)cc2)cc1OC`, the growth was 89% with DU-145 prostate; 76.8% in the assay on K-562 leukemia; 106% in the assay on MALME-3M melanoma; 62.2% with MDA-MB-231 breast; 82.9% in the assay with SF-268 CNS; 46.5% in the assay with SF-295 CNS. Also, the growth in the assay with SF-539 CNS was 67.2%; in the assay on UACC-257 melanoma it was 113%; with M14 melanoma, 93.9%.
`CCOc1ccc2ncc(C#Cc3cncc(C(=O)Nc4ccc(CN5CCN(C)CC5)c(C(F)(F)F)c4)c3)n2n1`: the growth is -96.7% (active) in the assay on DU-145 prostate; 4.86% (active) in the assay on K-562 leukemia; -81.9% (active) in the assay with MALME-3M melanoma; -88.9% (active) with MDA-MB-231 breast; -49.4% (active) in the assay with SF-268 CNS; -88.5% (active) with SF-295 CNS. Besides, the growth in the assay with SF-539 CNS was -97.9% (active); in the assay with UACC-257 melanoma it was -62.2% (active); in the assay on M14 melanoma, -73% (active).
For the molecule `COc1ccc(-c2cc(-c3cc(C(=O)c4ccc(Br)cc4)n4ccc(C)cc34)nc(N)c2C#N)cc1`, the growth in the assay with DU-145 prostate was 75.9%; with K-562 leukemia, 92.6%; in the assay with MALME-3M melanoma it was 74.4%; in the assay with MDA-MB-231 breast it was 59.7%; in the assay on SF-268 CNS, 93.9%; with SF-295 CNS, 89.1%. Moreover, the growth is 5.3% (active) in the assay with SF-539 CNS, 88% in the assay with UACC-257 melanoma and 64.6% in the assay with M14 melanoma.
In the case of `CCCn1c(=O)c2[nH]c(-c3ccc(OCc4nc5ccc(C)cc5[nH]4)cc3)nc2n(CCC)c1=O`, the growth in the assay on DU-145 prostate was 61.8%; in the assay with K-562 leukemia, 28.3%; with MALME-3M melanoma it was -69% (active); with MDA-MB-231 breast, -50.7% (active); in the assay on SF-268 CNS, 66.4%; with SF-295 CNS it was 12.6%. The growth in the assay on SF-539 CNS was -84.2% (active); in the assay with UACC-257 melanoma it was 65.5%; in the assay on M14 melanoma it was 59.7%.
For the molecule `Cc1ccc2nc(-c3ccc(-c4nnc(SCC(=O)Nc5ccc(Cl)cc5)o4)cc3)[nH]c2c1`, the growth is 45% with DU-145 prostate; 18% with K-562 leukemia; 26.2% in the assay with MALME-3M melanoma; 10.6% with MDA-MB-231 breast; 68.6% in the assay on SF-268 CNS; 21.4% in the assay with SF-295 CNS. Further, the growth was 57% with SF-539 CNS, 102% in the assay with UACC-257 melanoma and 53.6% with M14 melanoma.
Turning to `COc1ccc(CN2[C@H](C(=O)NCc3ccc(C(=O)NO)cc3)Cc3c([nH]c4ccccc34)[C@H]2C2CC2)cc1`, the growth in the assay on DU-145 prostate is 57%; with K-562 leukemia, 26.2%; in the assay on MALME-3M melanoma, 30.4%; in the assay on MDA-MB-231 breast it was 54.5%; in the assay on SF-268 CNS, 64.9%; with SF-295 CNS it was 45.5%. For the same molecule, the growth in the assay on SF-539 CNS is 41.6%; with UACC-257 melanoma, 43.4%; in the assay with M14 melanoma, 49.6%.
On to `CN1CCO/C1=C(/NC(=O)c1ccc(Cl)cc1)[P+](c1ccccc1)(c1ccccc1)c1ccccc1`, for which the growth with DU-145 prostate was 95.2%; with K-562 leukemia it was 50.3%; in the assay with MALME-3M melanoma, 69.2%; in the assay with MDA-MB-231 breast it was 61.8%; with SF-268 CNS, 97%; with SF-295 CNS, 80.2%. Besides, the growth is 94.5% with SF-539 CNS, 62.4% in the assay on UACC-257 melanoma and 88.5% in the assay with M14 melanoma.

The values above are taken from PubChem BioAssay (NCI).
